The text below walks through data of PubChem BioAssay (Tox21).

Results filed as inconclusive are left out. Where a call stands in place of a potency, no number is given. Activity calls are given as the source filed them. Calls come from the whole dose curve; as a rule, active = well fitted cell-killing curve with a large enough effect in the repeat runs; inconclusive = weak or mixed curves, or effect the other way; inactive = no such curve, though single readings can be large or run the other way.

The nature of this assay: qHTS assay to identify small molecule antagonists of the vitamin D receptor (VDR) signaling pathway - cell viability counter screen (AID 743225). Note: nearly all actives have a fitted effect of over 50% in size. The following applies: VDR-bla HEK293T viability, CellTiter-Glo luminescence, 16 h; series mostly up to 61 µM. A digest of the protocol:
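Parallel cytotoxicity test: VDR-UAS-bla HEK 293T, 3 nM (final) 1-alpha,25-dihydroxyvitamin D3 with test compound, 16 h, 37C. Endpoint is CellTiter-Glo luminescence in the same wells.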
For the molecule `COc1cnc(OC)n2nc(NS(=O)(=O)c3c(OCC(F)F)cccc3C(F)(F)F)nc12`, the Potency entry is “inactive”.

Consider `O=C(N[C@@H]1N=C(c2ccccc2F)c2cccc3c2N(CC3)C1=O)c1cc2ccccc2[nH]1`, for which the Potency entry was “inactive”. The value for `[C-]1=CC=CC1.[Cl][Zr+2][Cl].c1cc[cH-]c1` was “inactive”. For the molecule `Nc1ccc(Cl)cc1C(=O)c1ccccc1F`, the Potency result was “inactive”. For `CCOP(=O)(Sc1ccccc1)Sc1ccccc1`, the Potency entry was “inactive”. The value for `O=S(=O)(O)F` was “inactive”; that for `O=[N+]([O-])c1ccc(Cl)c(Cl)c1Cl` was “inactive”; that for `CSC(C)(C)/C=N/O` was “inactive”.

In the case of `CNC(=O)O/N=C(\C)C(C)S(C)(=O)=O` (stereo not drawn), the Potency entry was “inactive”. The value for `Cc1ccc(C)c2ccccc12` was “inactive”; that for `COC(=O)c1ccccc1S(=O)(=O)NC(=O)Nc1nc(C)nc(OC)n1` was “inactive”; that for `CC1CN1` (stereo not drawn) was “inactive”. The value for `c1cc[n+]2c(c1)-c1cccc[n+]1CC2` was “inactive”; that for `O=C(Nc1ccc(F)cc1F)c1cccnc1Oc1cccc(C(F)(F)F)c1` was “inactive”. The value for `CCN(CC)CCN1C(=O)CN=C(c2ccccc2F)c2cc(Cl)ccc21` was “inactive”; that for `ClCBr` was “inactive”. For the molecule `CC#C[C@]1(O)CC[C@H]2[C@@H]3C[C@H](C)C4=CC(=O)CC[C@]4(C)[C@H]3CC[C@@]21C`, the Potency result was “inactive”. Take `COc1ccc2[nH]cc(CCN(C(C)C)C(C)C)c2c1`: the Potency result was “inactive”. For `O=[N+]([O-])c1ccccc1-c1ccccc1`, the Potency entry is “inactive”. `CC(C)C(Br)C(=O)NC(N)=O` (stereo not drawn): the Potency entry was “inactive”. `CC[C@]1(O)CC[C@H]2[C@@H]3CCC4=CCCC[C@@H]4[C@H]3CC[C@@]21C`: the Potency result was “inactive”. The value for `CCC1(CC)C(=O)N=C(O)NC1=O` was “inactive”. In the case of `CC(C)NCC(O)c1ccccc1Cl` (stereo not drawn), the Potency entry was “inactive”.
